From PubChem BioAssay
This is a sample that favours compounds with a hit; in the whole collection about 5.7% have one here.
PI4K2A inh – inhibitors of human PI4K2A; Q9BTU6; purified PI4K2A, ADP-Glo luminescence, 1 h; stronger effect = lower value; AID 1346378; activity change, negative = inhibition, % at 76.9 µM; 420,000 tested, 0.13% active; in the data active means activity change below about -50%; inconclusive means mostly about -30% to -49%;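 further: -100% = wells without enzyme as full effect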
Target sequence (Q9BTU6 whole entry, looked up): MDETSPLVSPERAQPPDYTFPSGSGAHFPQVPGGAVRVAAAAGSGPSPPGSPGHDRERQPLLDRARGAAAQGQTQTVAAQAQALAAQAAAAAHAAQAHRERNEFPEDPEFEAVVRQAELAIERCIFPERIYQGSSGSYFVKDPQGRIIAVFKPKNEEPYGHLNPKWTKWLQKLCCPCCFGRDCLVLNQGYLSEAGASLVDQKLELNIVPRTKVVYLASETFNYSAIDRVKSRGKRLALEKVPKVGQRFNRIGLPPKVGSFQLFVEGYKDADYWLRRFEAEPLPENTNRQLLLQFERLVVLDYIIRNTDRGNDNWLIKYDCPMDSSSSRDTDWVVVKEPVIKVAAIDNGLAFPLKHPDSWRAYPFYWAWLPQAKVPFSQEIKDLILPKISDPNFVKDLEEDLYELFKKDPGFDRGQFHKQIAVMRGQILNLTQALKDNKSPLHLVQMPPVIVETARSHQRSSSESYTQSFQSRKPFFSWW
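In this quantitative HTS, ADP production by PI4K2A was quantified luminescently after 1 h at ambient temperature; 100 microM adenosine served as plate-quality control.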
KB-V1 cytotox – KB-V1 MDR subline cytotoxicity; KB-V1 MDR cells viability, CellTiter-Glo, 72 h; 400,000 tested, 3.4% active; Potency, µM (highest dose often 46.1 µM), usual class: cytotoxic; further: potency means the concentration at half of the fitted maximal effect; nearly all actives have a fitted effect of over 60% in size
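KB-V1, DMEM (no phenol red) + 10% FBS; cpd pin-transferred, titration series; 72 h, 37 degrees C; CellTiter-Glo, luminescence. Data normalized, curve-fit.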
Nrf2 inh – blocks Nrf2 signaling. A549 ARE-Fluc reporter, luciferase luminescence, 18-24 h. Potency, µM (doses to about 46 µM), for inactives: at the highest dose activity change, negative = inhibition, hits mostly inhibitors. 360,000 tested, 2.1% active; further: potency means the concentration at half of the fitted maximal effect; nearly all actives have a fitted effect of over 60% in size
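In this cell-based qHTS, ARE-driven firefly luciferase in A549 cells reports Nrf2 activity; the luminescent signal after BugLite lysis is the measured value, with a prior CellTiter-Fluor read for cell health.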
A549 viability – A549 cytotoxicity, counter-screen for Nrf2 inhibitors. 390,000 tested, 0.16% active. Potency, µM (titrated, usually from 46 µM), for the others: at the top dose activity change, negative = cytotoxicity, actives largely listed as inhibitors. A549 ARE-Fluc cells, CellTiter-Fluor viability, 18-24 h; further: potency means the concentration at half of the fitted maximal effect
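Cytotoxicity counterscreen: CellTiter-Fluor fluorescence was measured in A549 ARE_Fluc cells after 18-24 h of compound exposure in a concentration series. The subsequent BugLite luminescent read reports ARE-luciferase activity.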
Giardia killer – Giardia lamblia killing; AID 540267; Giardia lamblia trophozoite viability; activity change, % at 7.66 µM, hits read low; 340,000 tested, 0.15% active; in the data active means activity change below about -80%; inconclusive means between about -30% and that limit;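 further: parasites exposed to compound for two days anaerobically before the ATP read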
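Trophozoites 100 cells/well + cpd; 48 hrs, 37 deg C, anaerobic. ATPLite 1-Step added, 15-30 min RT, luminescence read (ATP-based viability).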
KB-3-1 tox – kills parental KB-3-1 adenocarcinoma cells; Potency, µM (top dose mostly 46.1 µM), usual class: cytotoxic; 400,000 tested, 1.4% active; AID 1347075; KB-3-1 viability, CellTiter-Glo ATP luminescence, 72 h; further: potency means the concentration at half of the fitted maximal effect; nearly all actives have a fitted effect of over 60% in size
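Multi-concentration cytotoxicity screen in KB-3-1 cells grown in DMEM lacking phenol red with 10% FBS. After 72 h at 37 °C with compound, ATP-dependent luminescence was recorded.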
The depositor's hits bear a star; i = inactive; ? = inconclusive; nt = not tested or not shown; [ ] = dose if it differs, or a comment. Unless noted, the call rests on the fitted dose curve; in most records, active means well fitted curve in the direction sought with a large enough effect; inconclusive means small, poorly fitted or top-dose-only effect, or another doubt; inactive means no such curve, though single readings can be large; an effect the other way counts as inactive or inconclusive. Unless noted, on the % scale 0 is the no-effect control and ±100 the full control effect.

SMILES	PI4K2A inh	KB-V1 cytotox	Nrf2 inh	A549 viability	Giardia killer	KB-3-1 tox
CC(C)(C)OC(=O)NCCc1nnc(SCc2ccccc2Cl)o1	0.1	i	25.9µM*	nt	2.4	i
CC#CC[N+](C)(C)CCCCCCCC	3.1	i	?	-5.0%	1.7	18.4µM*
COc1ccc(NC(=O)CN(C)CC(=O)NC2CCCCC2C)cc1 (centres undefined)	-3.1	18.4µM*	-3.2%	-0.9%	8.2	i
CCCc1nnc(-c2cc(OC)c(OC)c(OC)c2)o1	-5.9	i	-2.0%	1.4%	15.4	i
Oc1c(C(c2ccccc2F)N2CCN(c3ccccc3F)CC2)sc2nc(-c3ccco3)nn12 (centres undefined)	7.0	?	nt	10.1%	nt	i
Cn1c(-c2ccc3c(c2)OCO3)cnc1N	-5.9	?	-4.5%	0.5%	9.6	i
COc1ccc(/C=C/C(O)=C2/C(=O)N(C)C3(C)CC2c2ccccc2O3)cc1 (centres undefined)	-0.3	?	29.1µM*	?	-23.5	?
O=C1NC(=O)/C(=C/c2ccc3c(c2)OC(F)(F)O3)S1	4.4	nt	nt	nt	nt	nt
CN(C)N1C(N)=C(C#N)C(c2cccc3ccccc23)C2=C1CC(c1ccccc1)CC2=O (centres undefined)	3.0	20.6µM*	?	?	-1.2	13µM*
COc1ccc(C(=O)N2C=Cc3ccccc3C2C#N)cc1 (centres undefined)	9.9	i	nt	nt	nt	i
CCN(C(=O)CSc1nc2nc(C)cc(C)n2n1)c1ccccc1	-0.4	?	7.8%	10.3%	-4.7	i
Clc1ccccc1-c1nnc2sc(-c3ccncc3)nn12	-8.6	i	-0.4%	1.6%	-7.5	i
COC(=O)[C@]12C[C@H](CC(=O)N3CCC(c4ccccc4)CC3)C(=O)N(Cc3cccc4ccccc34)C1=C[C@H](C(C)C)O[C@@H]2C1CC1	1.7	nt	nt	nt	nt	nt
Oc1cc(O)cc(/C=C/c2ccc(O)c(O)c2)c1	-52.9*	i	?	?	-30.0	i
CN(C)c1ccc(C=C2SC(=S)NC2=O)cc1	0.8	i	?	?	-22.5	i
CN[C@H]1C[C@H]2c3[nH]c4cccc(-c5ccc6c(c5)OCO6)c4c3CCN2C[C@H]1[C@H](C)O	-3.2	nt	nt	nt	nt	nt
CC(=O)Nc1cc2c(cc1NC(=O)Cn1nc(-c3ccc(F)cc3)ccc1=O)OCCO2	3.4	i	18.7%	4.3%	3.0	i
O=C(Nc1ccc(N2CCN(C(=O)c3cccs3)CC2)cc1)c1ccc(F)cc1	3.7	0.184µM*	?	-4.2%	8.0	i
Cc1csc(NCC(=O)c2c(C)[nH]c3ccccc23)n1	nt	i	nt	nt	nt	i
CCOC(=O)CN1CCCC1=O	3.5	nt	nt	nt	nt	nt
COc1ccccc1NC(=O)OC1CC2CC1[C@H]1CCCCN1[C@H]2Cc1ccccc1 (some centres undefined)	-3.4	nt	nt	nt	nt	nt
Clc1ccc(-c2cn3cc(Br)ccc3n2)cc1Cl	-4.8	i	?	11.6%	1.5	i
CN(Cc1cccnc1)Cc1cn(C)nc1-c1ccc(Oc2ccccc2)cc1	4.8	i	-18.2%	1.7%	?	i
Cc1ccc(NC(=O)c2c(Cl)n(C)c3ccccc23)cc1	1.6	6.51µM*	?	-10.6%	-6.0	?
CSc1nc(N)nc(SCC(=O)Nc2ccc(Cl)cc2)c1C#N	1.8	i	14.6µM*	?	12.4	?
SMILES	PI4K2A inh	KB-V1 cytotox	Nrf2 inh	A549 viability	Giardia killer	KB-3-1 tox
C=CCC[C@H](Cc1ccc(F)cc1)C(=O)OC[C@H](Cc1c[nH]c2ccccc12)NC(=O)[C@@H](CC=C)CC(=O)N(CCO)Cc1ccccc1	0.1	20.6µM*	?	?	23.6	i
COc1ccc(-n2c(COc3ccccc3)nnc2SCC(=O)Nc2ccc(OCc3ccccc3)cc2)cc1	-3.1	nt	nt	nt	nt	nt
COc1cc(C(=O)Nc2nc(-c3ccc(Cl)cc3)c(C)s2)ccc1OCC(=O)Nc1ccc(F)cc1	0.6	?	20.6µM*	?	6.0	13µM*
CCOC(=O)Nc1sc2c(c1C(=O)OCC)CCC2	4.2	i	15.3%	1.2%	-7.6	i
Cc1ccc(NC(=O)C2CCN(S(=O)(=O)c3c(C)noc3/C=C/c3ccco3)CC2)nc1	-5.0	?	16.4µM*	-1.4%	-14.1	?
Oc1cc(NCc2ccc(Cl)cc2)cc2cccnc12	3.9	i	11.4%	0.8%	8.7	16.4µM*
O=C(Nc1cccc(Cl)c1)c1cc(N=Nc2ccc([N+](=O)[O-])cc2Cl)ccc1O	-10.1	?	-24.5%	?	-23.5	20.6µM*
COc1ccc(NC(=O)c2ccc3c(=O)n4c(nc3c2)CCCCC4)cc1	1.1	?	-3.1%	-10.0%	8.0	i
Cc1c(C(=O)N(C)Cc2nc3ccccc3c(=O)[nH]2)oc2ccccc12	2.1	8.2µM*	-7.7%	-26.6%	7.6	18.4µM*
Cc1ccc(C(=O)C=CC=Cc2ccccc2)cc1	4.3	i	nt	nt	nt	i
CC(=O)OC1CCC2C3CCc4cc(O)ccc4C3CCC12C (centres undefined)	-0.5	18.4µM*	?	-16.1%	-24.6	i
c1ccc(Nc2nc(N3CCOCC3)nc(N3CCOCC3)n2)cc1	2.2	?	nt	17.7%	-4.1	16.4µM*
CCc1nnc2sc(-c3ccc(NC(=O)c4ccco4)cc3)nn12	-0.2	i	-24.5%	-21.5%	-25.9	i
CC(C)(C)NC(=O)[C@@H](c1cccnc1)N(C(=O)c1ccco1)c1ccc(C(C)(C)C)cc1	-1.8	nt	nt	nt	nt	nt
CCCCc1c(Cc2cccc(F)c2)ncn1CCc1ccccc1OC	0.9	?	nt	nt	nt	?
Cc1ccc(OCC(=O)Nc2ccccc2N2CCOCC2)c(C)c1	7.8	i	5.0%	7.5%	-4.9	i
Cc1cc(C)c(C)c(S(=O)(=O)N2CCN(CC(=O)c3c(N)n(Cc4ccccc4)c(=O)n(C)c3=O)CC2)c1C	1.0	14.6µM*	?	?	9.3	?
COc1ccc(-n2c(SCC(=O)NC3CCCCCC3)nnc2-c2ccncc2)cc1	2.9	nt	nt	nt	nt	nt
O=C(NCC(=O)N(c1ccc(F)cc1)C(C(=O)NC1CCCCC1)c1cccnc1)c1ccco1 (centres undefined)	0.9	i	1.5%	5.2%	-6.6	i
CC(=O)N1CCc2c1cccc2S(=O)(=O)NC(CC(C)C)C(=O)Nc1ccccc1C (centres undefined)	1.9	nt	nt	nt	nt	nt
FC(F)(F)c1ccc(Cn2ccc3ccc(-c4ccc5ccn(Cc6ccc(C(F)(F)F)cc6)c5c4)cc32)cc1	-4.6	nt	nt	nt	nt	nt
CCc1nnc(NC(=O)c2ccc(S(=O)(=O)N(CC)Cc3ccccc3)cc2)o1	-2.7	?	20.6µM*	-13.1%	-1.2	?
CCOc1ccc(C(C)NC(=O)c2cccc(F)c2)cc1 (centres undefined)	6.8	?	?	8.9%	-10.4	i
